This note sets out measurements from PubChem BioAssay AID686978 (National Center for Advancing Translational Sciences (NCATS), 2013).

Screen size: about 420,000 compounds; about 64,000 (15%) were called active. About 27% were inconclusive and are not listed. Not all results are given here. A number with no mark means an inactive call. The call rests on the fitted dose curve; in most records, active means well fitted inhibition curve with a large enough effect; inconclusive means small, poorly fitted or top-dose-only effect; inactive means flat fitted curve, though single readings scatter. Peptide text beside a SMILES is read from it.
On the % scale 0 is the no-effect control and ±100 the full control effect; potency means the concentration at half of the fitted maximal effect.

The experiment can be described thus: qHTS for Inhibitors of human tyrosyl-DNA phosphodiesterase 1 (TDP1): qHTS in cells in absence of CPT. Further: nearly all actives have a fitted effect of over 55% in size. Particulars: DT40 Tdp1-/- hTDP1 cells, no CPT, ATP luminescence, 48 h; activity change, negative = growth inhibition: at 46.2 µM (top of the series). In short, it runs like this:
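Compound effects on proliferation are scored in DT40 Tdp1-/-;hTDP1 cells in the absence of CPT. ATP levels (CellTiter-Glo luminescence) are recorded after a ≥48 hr, 37 °C incubation.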
In the case of `CN(C)S(=O)(=O)c1ccc(C(=O)N(Cc2cccnc2)c2nc3c(F)cc(F)cc3s2)cc1`, the “activity change, negative = growth inhibition” value is -27.9%. Regarding `CC(C)(C)N(Cc1ccccc1)C(=O)c1ccncc1`, the “activity change, negative = growth inhibition” value was 8.21%. Consider `CCc1nc(NCCO)c(C#N)c2c1CCCC2`, for which the “activity change, negative = growth inhibition” value is 2.76%. As to `Cc1ccc(/C(N)=N/OC(=O)COc2ccc(Cl)c(C)c2)cc1`, the “activity change, negative = growth inhibition” value is -38.7%. `O=C(COc1ccc2c(C(F)(F)F)cc(=O)oc2c1)Nc1ccc2c(c1)OCCO2`: the “activity change, negative = growth inhibition” value was -5.56%. Same read-out and setting: for `O=C(NCCc1c[nH]c2ccccc12)C(=O)NCC1CCCO1` (configuration not stated) the value was -19.7%; for `COc1ccccc1CN1CCCC(N2CCN(c3ccc(F)cc3)CC2)C1` (configuration not stated), -13%. In the case of `COc1cc2ccccc2cc1C(=O)Nc1ccc(NC(=O)c2cccs2)cc1`, the Potency was 20.6 µM (active).

For the molecule `COc1cccc(NC(=O)CN(C)C(=O)CSCc2nc3scc(-c4cccs4)c3c(=O)[nH]2)c1`, the “activity change, negative = growth inhibition” value is 1.04%. Regarding `O=C(C1CCCO1)N1CCN(C(=S)Nc2cccc(Cl)c2)CC1` (configuration not stated), the “activity change, negative = growth inhibition” value was -22.5%.

`CC(C)CC(CO)N1CCN(C(=O)c2ccc(Cl)cc2Cl)CCC1=O` (configuration not stated): the “activity change, negative = growth inhibition” value was -11.6%.

Consider `CCOC(=O)c1sc(=S)n2c1[nH]c(=O)c1ccc(C(=O)OC)cc12`, for which the Potency was 5.8 µM (active). `CC1C(=O)NC(=O)C1c1ccccc1` (configuration not stated): the “activity change, negative = growth inhibition” value was 22.4%. Regarding `CC(C)(C)c1ccc(C(=O)NCC(c2ccco2)S(=O)(=O)c2ccc(F)cc2)cc1` (configuration not stated), the Potency was 20.6 µM (active). Consider `CCOc1ccc(NC(=O)CC2C(=O)N(c3ccccc3)C(=O)N2CCOC)cc1` (configuration not stated), for which the “activity change, negative = growth inhibition” value was 0.538%. With `CC[C@H](C)CCCCC(=O)N[C@@H](CCN)C(=O)N[C@H](C(=O)N[C@@H](CCN)C(=O)N[C@H]1CCNC(=O)[C@@H]([C@H](C)O)NC(=O)[C@H](CCN)NC(=O)[C@H](CCN)NC(=O)[C@H](CC(C)C)NC(=O)[C@@H](CC(C)C)NC(=O)[C@H](CCN)NC1=O)[C@@H](C)O` (HELM PEPTIDE1{[CC[C@H](C)CCCCC(=O)[*:2]].[Dab].T.[Dab].[Dab].[Dab].[dL].L.[Dab].[Dab].[dT]}$PEPTIDE1,PEPTIDE1,5:R3-11:R2$$$V2.0), the “activity change, negative = growth inhibition” value is -14% [at 21.1 µM].

As to `O=C(CSc1cn(CC(=O)N2CCOCC2)c2ccccc12)Nc1ccccc1`, the “activity change, negative = growth inhibition” value is -19.5%.

For the molecule `COc1ccc(Cc2nnnn2CC(=O)O)cc1`, the “activity change, negative = growth inhibition” value was 8.47%. `Cc1ccc2nc(COc3cccc(NC(=O)c4cccc(Cl)c4)c3)cc(=O)n2c1`: the “activity change, negative = growth inhibition” value was -22.2%. For `Cc1ccc(NC(=S)N2CCCC(c3ccccc3)=N2)cc1`, the “activity change, negative = growth inhibition” value was -16.8%. Turning to `Cc1cc(C)cc(C(=O)N2CCN=C2SCc2ccc([N+](=O)[O-])cc2)c1`, the “activity change, negative = growth inhibition” value is -40.8%. Consider `CCCn1c(NCc2ccc(N(CC)CC)cc2)nc2ccccc21`, for which the Potency was 8.2 µM (active).

As to `COc1ccc(Nc2cc(Sc3ccc(OC)cc3)ncn2)cc1`, the Potency was 16.4 µM (active). On to `COc1ccc2ncc3c(-c4ccc(C)c(C)c4)nn(CC(=O)NC4CCCC4)c3c2c1`, for which the Potency was 6.51 µM (active). For the molecule `CC(C)(C)c1ccc(C(=O)C[n+]2cccc3cc(Cl)ccc32)cc1`, the Potency was 4.47 µM (active).

For `Fc1cccc(Cl)c1COc1ccc(-c2nnco2)cc1`, the “activity change, negative = growth inhibition” value is -11.1%. `Cc1nc2scc(-c3cccs3)c2c(=O)n1N`: the “activity change, negative = growth inhibition” value is -27.9%. For `CCCNC(=O)CCn1cc(-c2ccc(OC)cc2)nc1CCN`, the “activity change, negative = growth inhibition” value was -11.7%. For `CCC(C(=O)NC1CCCCC1)N(C(=O)c1snc(C(N)=O)c1N)c1ccc(OC)cc1OC` (configuration not stated), the Potency is 23.1 µM (active). Turning to `O=C(CN1C(=O)NC2(CCCC2)C1=O)Nc1cc(C(F)(F)F)ccc1N1CCOCC1`, the “activity change, negative = growth inhibition” value was -13.1%. `Cn1nc(-c2ccccc2)c(CSc2cccc(Cl)c2)c1Cl`: the Potency was 18.4 µM (active). As to `O=C(N/N=C/c1ccc(Br)o1)c1cncc(Br)c1`, the “activity change, negative = growth inhibition” value was 14.6%.

For the molecule `COc1ccc(NC(=O)CN2C(=O)CSC2=O)cc1`, the “activity change, negative = growth inhibition” value is 1.73%. The same measure, in the same setting: for `COc1cc(C(=O)N2CCN(C(=O)COc3cccc(C)c3)CC2)cc(OC)c1OC` the value was -12.4%.

For `CC(C)(C)NC(=O)NC(=O)COC(=O)CCC1CCCCC1`, the “activity change, negative = growth inhibition” value was -5.88%. As for `Cc1nnc(SCCCCSc2nnc(C)c(=O)[nH]2)[nH]c1=O`, the “activity change, negative = growth inhibition” value is -4.3%. The same measure, in the same setting: the figure for `O=C(O)CCCCC(=O)O` is -2.12%.

Take `CCOc1cccc(=O)c2c(C)n(CC3CCCO3)c(C)c12` (configuration not stated): the “activity change, negative = growth inhibition” value was -21.8%. Take `COc1ccc(N2C(=O)CC(SC(C)C)C2=O)cc1` (configuration not stated): the “activity change, negative = growth inhibition” value was 9.41%. The same measure, in the same setting: the figure for `Cc1c2cnn(CC(=O)NCc3ccccn3)c(=O)c2c(C)n1Cc1ccc(Cl)cc1` is -21.2%. As for `CCc1nc2c(OCc3ccc(Cl)cc3Cl)cccn2c1N(C)C(=O)C(C)C`, the Potency is 8.2 µM (active). `COc1ccc(NC(=O)c2sc3nc(-c4cc5cccc(OC)c5oc4=O)[nH]c(=O)c3c2C)cc1`: the “activity change, negative = growth inhibition” value is -20.7%. As for `CC(C)OCCCNC(=S)N1CCC(C(=O)c2ccc3c(c2)OCCO3)CC1`, the Potency was 14.6 µM (active). For the molecule `O=C(Cc1ccccc1)NNC(=O)C1CCN(c2ncccn2)CC1`, the “activity change, negative = growth inhibition” value is -26.3%.

Take `CC(C)(O)C#Cc1ncc(C(F)(F)F)cc1Cl`: the “activity change, negative = growth inhibition” value was -6.92%.

Turning to `CC(C)c1ccc(C(=O)OC2CCOC2=O)cc1` (configuration not stated), the “activity change, negative = growth inhibition” value is -20.9%. With `CCOc1ccc(N2C(=O)CSC2=NC#N)cc1`, the “activity change, negative = growth inhibition” value is 3.53%. As to `O=C(NCc1ccncc1)c1ccc(NS(=O)(=O)c2cccc([N+](=O)[O-])c2)cc1`, the “activity change, negative = growth inhibition” value is -6.11%. Consider `Nc1nc2c(Br)ccc(Br)c2cc1C(=O)NCCc1ccccc1`, for which the “activity change, negative = growth inhibition” value was -24.4%. In the case of `Cc1ccc(N/C(N)=N/c2nc(C(F)(F)F)cc(C(F)(F)F)n2)cc1`, the “activity change, negative = growth inhibition” value is 6.24%.

On to `CCOC(=O)c1cn(CC)c2cc(F)c(F)cc2c1=O`, for which the “activity change, negative = growth inhibition” value is -3.3%. Consider `O=C(Cc1cccs1)NCc1cccc(C(F)(F)F)c1`, for which the “activity change, negative = growth inhibition” value was -13.7%. In the case of `COc1ccc(OCC(=O)N2CCN(C(=O)COc3ccccc3)CC2)cc1`, the “activity change, negative = growth inhibition” value is -0.321%.

`CC1CCC2(CC1)NC(=O)N(CC(=O)NCc1ccco1)C2=O` (configuration not stated): the “activity change, negative = growth inhibition” value is -3.31%. Take `COc1ccc(C2CC(c3cccs3)=NN2C(=O)CSc2nncs2)cc1OC` (configuration not stated): the “activity change, negative = growth inhibition” value is -23.6%. With `Cc1ccc(-n2c(SCC(=O)c3ccccc3)nc3c([nH]c4ccccc43)c2=O)cc1`, the Potency was 3.66 µM (active).

As for `O=C(O)c1ccc(F)c(S(=O)(=O)Nc2ccccc2)c1`, the “activity change, negative = growth inhibition” value was -25.1%.

As to `CCOC(=O)c1ccccc1NC(=O)c1nn(-c2ccc(OC)c(Cl)c2)c(=O)c2c1c1ccccc1n2C`, the “activity change, negative = growth inhibition” value is -5.84%. Turning to `CCC(=NC1CC(C)(C)NC(C)(C)C1)C1=C(O)CC(C)(C)CC1=O`, the “activity change, negative = growth inhibition” value is -5.34%. Same read-out and setting: for `Cc1cc(N=Nc2ccc3ccccc3c2)ccc1O` the value was -5.46%; for `COc1ccc(CCn2nnnc2C(c2ccccc2)N2CCN(C)CC2)cc1OC` (configuration not stated), -10.5%. Consider `CCOC(=O)NCc1ccc2c(c1)OCO2`, for which the “activity change, negative = growth inhibition” value was -1.31%.
